# Compounds with a hit are over-represented: about 3.6% of the library has one in this group of screens.
# Bead autofluor – compound fluorescence in toxin protease inhibitor counterscreen. compound autofluorescence counterscreen, microsphere flow cytometry; stronger effect = higher value. fluorescence intensity (concentration not given with the values). hit rate 3.1% among 360,000. AID 624483; in the data active = fluorescence intensity above about 16000; inconclusive = no clear call, values can overlap the other calls
# BoNT-F LC inh – BoNT/F light chain protease inhibitors, primary screen, biochemical, flow cytometry, MLPCN library | Botulinum neurotoxin type F light chain protease (Clostridium botulinum) | inhibition, % at 10 µM | Multiplex microsphere protease cleavage assay | hit rate 0.22% among 360,000 | AID 588497, 2011; in the data active = inhibition above about 35%, passing the limit was not always enough; inconclusive = no clear call, values can overlap the other calls; note: plate controls were buffer without enzyme for full effect and enzyme alone for no effect
# SARS 3CLpro inh – SARS-CoV 3CLpro protease inhibitors, primary screen, biochemical, quenched FRET. Replicase polyprotein 1ab (Severe acute respiratory syndrome coronavirus), P0C6X7. recombinant SARS-CoV 3CLpro, quenched FRET peptide cleavage. hit rate 0.14% among 290,000. inhibition, % at 6 µM; in the data active = inhibition above about 12%
# Anthrax LF inh2 – Bacillus anthracis LF protease inhibitors, primary screen, biochemical, multiplex microsphere, MLPCN library. Lethal factor (Bacillus anthracis), P15917. multiplex microsphere protease cleavage assay. inhibition, % at 10 µM. hit rate 0.12% among 360,000. AID 588501, 2011; note: plate controls were buffer without enzyme for full effect and enzyme alone for no effect
# BoNT-A LC inh2 – BoNT/A light chain protease inhibitors, primary screen, biochemical, flow cytometry, MLPCN library. Botulinum neurotoxin type A light chain protease (Clostridium botulinum A str. ATCC 3502). multiplex microsphere protease substrate cleavage. inhibition, % at 10 µM. hit rate 0.17% among 360,000. AID 588499, 2011; note: plate controls were buffer without enzyme for full effect and enzyme alone for no effect
# BJeLR viability – MLPCN primary cell-based screen for lethality selective to Ras in HRASV12 cells. BJeLR (HRASV12) viability, CellTiter-Glo ATP luminescence, 48 h. inhibition, % (no concentration beside the values). hit rate 0.17% among 300,000; in the data active = inhibition above about 50%; inconclusive = no clear call, values can overlap the other calls
# An asterisk follows results filed as active; ? = inconclusive; . = no result given. Cut-off read from the data, not from the text of the source, unless noted: active = inhibition above about 30%; inconclusive = no clear call, values can overlap the other calls; inactive = below that.
SMILES,Bead autofluor,BoNT-F LC inh,SARS 3CLpro inh,Anthrax LF inh2,BoNT-A LC inh2,BJeLR viability
Cc1ccccc1C(=O)N1CCC(C(=O)NC2CCCC2)CC1,3553,2,-1,28,-2,-9
COc1ccc(Cn2c(-c3ccc(C)cc3)c[n+]3ccccc23)cc1,2011,0,4,2,0,10
CCN1CCCC1CNC(=O)Cn1cc(C)c(=O)[nH]c1=O (configuration not stated),3078,-7,.,-6,0,.
CC1CC(C)CN(C(=O)c2cc3c(=O)n4ccccc4nc3s2)C1 (configuration not stated),5897,3,0,-1,2,-10
COc1cccc(C(=O)n2cnnc2N)c1OC,19978*,1,-1,-2,2,1
COC(=O)C1C(c2ccccc2)C(C(=O)OCc2ccco2)C1c1ccccc1 (configuration not stated),20681*,7,6,-7,6,-1
Cc1cc(-c2c(C(=O)N3CCOCC3)c(C)nn2-c2cccc(C(F)(F)F)c2)no1,4002,?,-6,2,?,-11
CN(C)c1ccc(N=Cc2ccco2)cc1,20149*,-23,-3,-10,8,.
COC(=O)C(NC(=O)C(NC(=O)c1ccccc1)C(C)C)C(C)C (configuration not stated),22539*,2,-4,1,1,13
COc1ccc(CNC(=O)Cn2cnc3c(=O)n(C)c(=O)n(C)c32)cc1,21079*,-4,3,0,-3,-12
CC[n+]1c(/C=C/N(C)c2ccccc2)sc2ccc(Cl)cc21,6962,43*,-1,59*,59*,6
O=C1CCC(c2ccccc2)N1C(=O)c1cccnc1 (configuration not stated),23368*,1,-9,-2,-1,4
Cc1cc(NC(=O)CSc2nc3sc4c(c3c(=O)n2C)CCCC4)no1,17695*,-4,-1,1,-5,-14
CCCNC(=O)Cn1c(=O)/c(=C/c2ccc(-c3cccc([N+](=O)[O-])c3)o2)s/c1=C\C(=O)C(C)(C)C,4302,8,.,8,10,.
CCOC(=O)C1=C(O)c2ccccc2C(=O)/C1=C\c1ccc(CC)cc1,21598*,3,4,-3,6,15
CN1CCN(C(=O)c2ccc(-c3cnn(C)c3)c3ccoc23)CC1,3340,-3,.,0,-1,.
O=C(c1ccc2ccccc2c1O)N1CCCCC1,4029,-6,.,-1,0,.
O=C(COc1ccccc1Cl)N1CCN(c2ncccn2)CC1,22968*,-3,1,1,-2,6
Cc1ccc2cc(C(c3nnnn3C3CCCC3)N3CCOCC3)c(=O)[nH]c2c1C (configuration not stated),9655,3,-3,14,1,-4
O=C1C=C(N(CCO)CCO)C2(CCCCC2)O1,22987*,-7,5,-8,?,-3
O=C(CCc1ccc(S(=O)(=O)N2CCOCC2)cc1)Nc1nc(COc2ccccc2)cs1,22376*,0,0,-1,2,25
Cc1nc(SCc2c(F)cccc2Cl)n[nH]1,19718*,8,-3,-3,6,6
CCCSc1nc(-c2ccccc2)cc(C(F)(F)F)c1C#N,19871*,10,-4,-3,10,-1
ONC(=Nc1ccc(Cl)cc1)c1ccc(Cl)cc1,24126*,-4,-1,-8,-1,-4
CC(C)CC(=O)N1CCC(O)(CS(=O)(=O)Cc2ccccc2Cl)CC1,21027*,-7,-3,-2,?,8
SMILES,Bead autofluor,BoNT-F LC inh,SARS 3CLpro inh,Anthrax LF inh2,BoNT-A LC inh2,BJeLR viability
COc1ccc(C(C)NC(=O)c2ccoc2C)cc1OC (configuration not stated),24236*,-6,-3,-2,-4,-5
CC[C@]12c3[nH]c4cc(-c5ccco5)ccc4c3CCN1C(=O)[C@@H](CC(=O)NCCCOC)C[C@@H]2C(=O)N1CCN(C(=O)c2ccco2)CC1,3477,-7,.,-4,0,.
CCN(CC)C(=O)C1CCCN(Cc2ccccc2C(F)(F)F)C1 (configuration not stated),23390*,0,4,-2,0,-7
Cc1ccc(C(=O)N2CCN(c3ccc(NC(=O)c4cccnc4)cc3)CC2)cc1,4701,-14,3,0,1,-4
COc1ccc(CNCCNC(=O)c2nonc2N)cc1OC,?,?,3,-9,0,5
CC1CCCC(NC(=S)NC(=O)c2ccccc2Br)C1C (configuration not stated),2140,-2,7,-2,-1,3
CCCCNc1c2c3c(cccc3n(C)c1=O)C(=O)c1ccccc1-2,8728,50*,-79,56*,74*,-10
COc1ccc(C(=O)NC(=S)Nc2ccc(Cl)c(C(=O)O)c2)cc1,5384,-7,-1,0,0,6
O=C1NC(=S)SC1=C1CCCCCC1,3317,-1,-4,-2,0,-7
COc1ccccc1NC(=O)c1ccc(S(=O)(=O)N2CCOCC2)cc1,22270*,-4,2,-5,?,1
COc1ccc(NC(=O)C(C)N2c3cccc4cccc(c34)S2(=O)=O)cc1OC (configuration not stated),10491,8,-4,0,2,-5
CC(NC(=O)C1CCC(=O)N1Cc1ccccc1Cl)c1ccccc1 (configuration not stated),4075,31,-2,-7,1,6
CCc1cc(C(=O)OC)c(NC(=O)CCC(=O)O)s1,21823*,0,2,1,1,.
O=C(NCCN1CCOCC1)c1cc2sccc2n1Cc1ccc(F)cc1,15116,8,1,-9,4,0
CCOc1ccccc1CN1CCNC(=O)C1CC(=O)NCc1cc(C)n(C)n1 (configuration not stated),5271,1,-2,-1,0,-3
COc1ccccc1S(=O)(=O)Cc1ccc(C(=O)N2CCN(c3ccccc3)CC2)o1,21717*,0,-4,0,0,-3
CC(C)CNC(=S)NC1CCCC1,20457*,-4,-1,-2,?,-9
Cc1ccc(C2=N/C(=C/c3cccs3)C(=O)N2Nc2ccccc2)cc1,6977,43*,2,58*,80*,-5
CCOC(=O)c1ccccc1NC(=O)COC(=O)c1ccc(C)c(S(=O)(=O)N2CCOCC2)c1,?,10,-4,?,1,1

# Screening results from PubChem BioAssay.
